Rows were chosen to be rich in hits. Some 11% of all compounds tested hit in one or more screens of this group.
HEK cytotox: cytotoxic compounds in HEK 293 cells. AID 1345083. Potency, µM (titrated, usually from 115 µM), inactives show at the top dose activity change, negative = cytotoxicity, most hits filed as inhibitors. 94,000 compounds, 6.6% hits. HEK 293 viability, ATP luminescence (CellTiter-Glo), 48-72 h; also: nearly all actives have a fitted effect of over 60% in size
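Cytotoxicity was scored by loss of ATP-coupled luminescence (CellTiter-Glo) in HEK 293 cells. Compound treatment ran 48 or 72 hr at 37 degree Celsius, 5% CO2, 95% humidity.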
hNpr1 antagonist: antagonists of human natriuretic peptide receptor Npr1; Potency, µM (highest dose often 46.3 µM), for the others: top-dose activity change, negative = inhibition, most hits filed as inhibitors; 76,000 compounds, 1.6% hits; P16066; HEK293 hNpr1 GloSensor cGMP, ANP-stimulated luminescence; calls by dose curve; also: nearly all actives have a fitted effect of over 60% in size
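Compound pre-incubated 30 min at room temperature on GloSensor-loaded HEK293 cells stably carrying hNpr1 and the pGS-40F cGMP biosensor. Stimulation uses hNppA at 0.1 nM final; luminescence is taken at baseline and 20 min post-agonist.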
3T3 cytotox: NIH 3T3 cell cytotoxicity; NIH 3T3 viability, CellTiter-Glo ATP luminescence, 48-72 h; Potency, µM (top dose mostly 96.7 µM), without a hit: top-dose activity change, negative = cytotoxicity, hits mostly inhibitors; 94,000 compounds, 4.3% hits; also: nearly all actives have a fitted effect of over 55% in size
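Luminescent ATP readout (CellTiter-Glo, 10 min RT) after 48 or 72 hr compound exposure of NIH 3T3 cells seeded at 400 cells/well in 1536-well format; quantitative HTS.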
Luciferase inh: blocks purified firefly luciferase enzyme activity; P08659; Potency, µM (highest dose often 115 µM), actives largely listed as inhibitors; AID 1347043; 76,000 compounds, 2.5% hits; purified P. pyralis luciferase, luminescence, biochemical; also: nearly all actives have a fitted effect of over 65% in size
Target sequence (P08659 whole entry, looked up): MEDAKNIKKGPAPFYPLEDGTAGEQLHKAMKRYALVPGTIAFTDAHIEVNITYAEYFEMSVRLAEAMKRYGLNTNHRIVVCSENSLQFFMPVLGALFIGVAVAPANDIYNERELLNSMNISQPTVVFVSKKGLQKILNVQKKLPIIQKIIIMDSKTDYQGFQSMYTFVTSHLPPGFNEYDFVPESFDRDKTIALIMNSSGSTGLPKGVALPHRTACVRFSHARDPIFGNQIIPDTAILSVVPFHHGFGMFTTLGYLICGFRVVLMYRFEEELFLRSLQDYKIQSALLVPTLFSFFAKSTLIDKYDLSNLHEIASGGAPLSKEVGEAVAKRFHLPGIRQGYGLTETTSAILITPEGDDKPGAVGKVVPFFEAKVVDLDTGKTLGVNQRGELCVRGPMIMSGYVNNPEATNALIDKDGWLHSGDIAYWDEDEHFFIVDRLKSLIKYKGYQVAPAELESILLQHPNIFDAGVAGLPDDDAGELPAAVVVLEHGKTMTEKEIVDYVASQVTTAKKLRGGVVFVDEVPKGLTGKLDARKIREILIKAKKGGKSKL
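Purified 10nM P. pyralis luciferase with 10uM D-luciferin and 10uM ATP in 50mM Tris acetate pH 7.5, 10mM Mg acetate, 0.01% Tween-20, 0.05% BSA. qHTS titration; luminescence read by CCD imager.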
Starred values were filed as active, the others as inactive; [ ] = remark or other dose. Unless noted, calls follow the shape of the dose curve; as a rule, active = well fitted curve in the direction sought with a large enough effect; inconclusive = small, poorly fitted or top-dose-only effect, or another doubt; inactive = no such curve, though single readings can be large; an effect the other way counts as inactive or inconclusive. % is scaled to controls: 0 for no effect and ±100 for the full control effect; potency is read from the fitted curve at half-maximal effect.

`O=C1N(c2ccccc2)c2ccccc2C12CCN(Cc1ccc(C(F)(F)F)cc1)C2` (stereo unspecified) gave HEK cytotox 50.1µM* and 3T3 cytotox inconclusive.
Screening CCOCCCNC(=O)C1CCN(C(=O)c2ccc(-c3cncnc3)cc2)CC1 returned HEK cytotox inactive and 3T3 cytotox -1.5%.
`CCn1nccc1C(=O)NCCC1CCN(C(=O)Nc2cc(F)cc(F)c2)CC1` gave HEK cytotox -1.8%, hNpr1 antagonist 5.0%, 3T3 cytotox -16.0% and Luciferase inh inactive.
Screening Cc1cccc(N2CCN(c3nccc(-c4ccccn4)n3)CC2)n1 returned HEK cytotox inconclusive, hNpr1 antagonist -0.3%, 3T3 cytotox -4.7% and Luciferase inh inconclusive.
`CN(Cc1ccccc1)C(=O)C1(c2ccc(NC(=O)C3CC3)cc2)CCCCC1` gave HEK cytotox 35.5µM*, hNpr1 antagonist -20.3%, 3T3 cytotox inconclusive and Luciferase inh inactive.
For CC(=O)NC1(C)CN(Cc2ccc(-c3cccc(C(F)(F)F)c3)s2)C1 the results were HEK cytotox 63.1µM*, hNpr1 antagonist inconclusive, 3T3 cytotox 44.7µM* and Luciferase inh 12.6µM*.
Screening Nc1nc(C2CC(N)C2)cc(N2CCCN(Cc3cccs3)CC2)n1 (stereo unspecified) returned HEK cytotox 44.7µM*, hNpr1 antagonist 4.8%, 3T3 cytotox inconclusive and Luciferase inh inactive.
Cc1ccc(O)c(CN2CC[C@@H](c3ccc4ccccc4c3)[C@H](O)C2)n1 was read as HEK cytotox 44.7µM*, hNpr1 antagonist inconclusive, 3T3 cytotox inconclusive and Luciferase inh inactive.
For CC(=O)N1CCC2(CC1)OC(=O)N(Cc1ccccc1)C2(C)c1ccccc1 (stereo unspecified) the results were HEK cytotox -23.4%[172 µM], hNpr1 antagonist -0.9%[70.6 µM], 3T3 cytotox 25.1µM* and Luciferase inh inactive.
O=C(Nc1ccc(Oc2ccccc2)cc1)N[C@H]1CO[C@H]2[C@@H]1OC[C@@H]2n1nnnc1Oc1ccc(-n2cncn2)cc1 was read as HEK cytotox 25.1µM*, hNpr1 antagonist -24.6%, 3T3 cytotox inconclusive and Luciferase inh inactive.
For CC1(c2ccccc2)N(Cc2ccccc2)C(=O)OC12CCN(C(=O)C1CCOCC1)CC2 (stereo unspecified) the results were HEK cytotox -5.1%, hNpr1 antagonist 1.7%, 3T3 cytotox inconclusive and Luciferase inh inactive.
`Cc1nn(-c2ccccc2)c2c1C(C1CC1)N(C1CCN(C(=O)c3ccccc3)C1)C2=O` (stereo unspecified) gave HEK cytotox inconclusive and 3T3 cytotox 14.1µM*.
Screening N#Cc1ccc(C(=O)N2CCC(N3C(=O)[C@H]4CN(Cc5ccccc5)C[C@H]4C3=O)CC2)cc1 returned HEK cytotox -27.9% and 3T3 cytotox -40.9%.
Screening Cc1cn2nc(C(=O)Nc3ccc(N(C)C)cc3)cc2c(N(C)Cc2ccccc2)n1 returned HEK cytotox inconclusive, hNpr1 antagonist -9.7%, 3T3 cytotox inconclusive and Luciferase inh 2.51µM*.
O=c1c2nc(-c3cccnc3)ccc2ncn1-c1ccc(F)cc1F was read as HEK cytotox 70.8µM*, hNpr1 antagonist 0.1%[70.6 µM], 3T3 cytotox inconclusive and Luciferase inh inactive.
`Cc1c(CN2CCOc3ccc(C(=O)NCc4ccccc4F)cc3C2)cnn1C` gave HEK cytotox inconclusive, hNpr1 antagonist inconclusive, 3T3 cytotox -10.4% and Luciferase inh inactive.
For Cc1c(CNC(=O)c2ccc3nc(-c4ccc(F)cc4)cn3c2)cnn1C the results were HEK cytotox inconclusive, hNpr1 antagonist -15.4%, 3T3 cytotox -22.5% and Luciferase inh 44.7µM*.
Screening COc1ccc2[nH]c(C[C@@H]3C[C@@H](C(C)C)[C@H](CNC(=O)c4cnccn4)C=C3C)nc2n1 returned HEK cytotox 63.1µM*, hNpr1 antagonist -21.7%[70.6 µM], 3T3 cytotox 100µM* and Luciferase inh inactive.
Screening COc1ccc(Nc2ccc3c(n2)CN(Cc2ccccc2C)C(=O)CO3)cc1 returned HEK cytotox 89.1µM*, hNpr1 antagonist inconclusive, 3T3 cytotox 79.4µM* and Luciferase inh inactive.
`c1ccc2oc([C@H]3CCN(C4CCCCC4)C3)nc2c1` gave HEK cytotox -19.3%[230 µM], hNpr1 antagonist inconclusive, 3T3 cytotox -25.4%[174 µM] and Luciferase inh inconclusive.
Screening O=C1CC2(CCN(c3cnc4ccccc4n3)CC2)CN1CCCc1ccccc1 returned HEK cytotox 35.5µM*, hNpr1 antagonist inconclusive, 3T3 cytotox inconclusive and Luciferase inh inactive.
